system: VDR:RXRa (NR concentration 270 nM, RXRa partner concentration 90 nM); test: PBM binding z-score (relative to random genomic background probes); higher = stronger binding; sequences stand for … in GC…GCGATTGACAGCGTAGAATGAAGG
Procedure: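 Protein-binding microarray (Agilent 4x180K custom design, double-stranded 60-nt probes: 5' GC cap, 34-nt variable region, 24-nt constant primer region; full probe sequence given). Purified or IVT nuclear receptor:RXRα heterodimers (3:1 NR:RXRα, mostly 270:90 nM) or homodimers were incubated for 1 h in PBS with 2% milk and no ligand, then detected with Alexa488 antibodies. Fluorescence from o1-orientation probes (~5 replicates averaged) was converted to z-scores against 500 random hg19 background probes. Variable regions are seed direct-repeat (DR0–DR5) sites, all their single-nucleotide variants and half-site ablations.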

Row | Sequence | PBM binding z-score
1 | ATCTCTAGGTAAGACTCAGTCCAGTGAAGAACGC | 0.327
2 | CAAACTAGGTCAAGAGGTCTAAGTCCGCTTCCCG | 3.91
3 | TCTTGTAGATCAAGCAGGTTAAGAAGGCCTGAGT | 0.55
4 | GCGACTGGGGCATCAGGAGGTTACCATAACTTAA | 0.558
5 | CATCCAAGGTCAATGCTAGGTCAGTGAAAGCATT | 4.82
6 | TAGAGTAGGTTAGTCGGGGCATTCAGCCAACATA | 2.52
7 | TCGAGTAGGTTATGGGCATTCAGAATGGCGTCGA | -0.235
8 | CCGACTGGGGCAAGTTTACCATAACGCACAGCCA | 0.191
9 | GCTTGGAGATCAAGGTTAAGAAAGACTAAGCTAA | 0.128
10 | TCTAATAGTTGAAGGGCAACCGACGAGTCCGTTT | 0.759
11 | AGAATGAGGTTATTAAGATCTGGGAATTGCGGTC | 1.33
12 | TCTTGTAGATCAATAGAGTTTAAGAAAGTGCGCT | 1.23
13 | ATCTATAGGTAAAGATAGTTCAGTGAATGCAAAT | 1
14 | CGAACGAGGGCACGAGTTGATAGCAAATGCCGAT | 1.97
15 | TCTCGGAGGACATGAAAGGTCAGAGCTCGACATC | 2.81
16 | ATCTCTAGGTAACCAAGTTCAGCGAATGCCGAAC | 4.31
17 | TCTCGGAGGACACGCAAGGTCAGAGCTCGACATC | 2.45
18 | CCTCGGAGGACAACAGGAGGTCAGAGTTGCCAGA | 1.97
19 | GGAACGAGGGCAAAGTCGATAGCATCTGTCGACG | 0.524
20 | TCTAGCAGGCCAGAAGGTCACTCAAGAGGTACGG | 2.16

Row | Sequence | PBM binding z-score
21 | GATACAGGGTCGAGGCCAGAGTACGCGTATTGAT | 1.41
22 | ATCTCTAGATAAAGATAGTTCAGTGAATGCAAAT | 0.517
23 | TTACCTAGGTGAAAGGTCGTTGATGCACGCCTTG | 2.75
24 | CCGGCTGGGGCAAAGGTTACCATACTCAGTACGA | 1.58
25 | GCTTGTTGATCAAGGTTAAGAAAGACTAAGCTAA | 0.122
26 | CAAACTAAGTCAAAGGTCAAAGTCGAGCCAACCA | 5.35
27 | CCAGACAGGGGAAAGGTAACTCAGTCTGGTACGC | -0.0821
28 | TCTTGTAGATTAAAGGTTAAGAAAGCCGAAGCCT | 1.09
29 | TCTAGTAGTTGATTAGGGCAACCGAAACAGCGGA | 0.217
30 | GCAGACAGGTGACACGCAGGTAACTCAGGGTGGC | -0.517
31 | CAAACTAGGTCAACGGAAGGTCAAAGTCCGCATG | 5.56
32 | TGAATGAGATTAAAGATCAGGGAACGTGGCGTCG | -0.176
33 | TCTAGCAGGCCAGCGGGTCACTCAAGAGGTACGG | 0.435
34 | TAGCCTAGGTCATGGGCCAGTATTCCACGCGAAC | 2.09
35 | TGTCAAAGTTCAAAGGTAACGTAAGTATCCACAC | 5.1
36 | GGAACGAGGGCATTAGAGTTGATAGCATGGCGAT | 2.83
37 | TCAGACAGGTGAAGGTAACACAGGTACGCAGTCG | 1.05
38 | GGAACGAGGGCAAAGTTGATAGGATCTGTCGACG | 1.37
39 | ACAGCCAGGTGATGAAGGTAACTCAGGCTATCAT | -0.126
40 | AGAATGAGGTTATACGTAGATCAGCGAAGAAAGT | 0.978
